Laboratory results from the supplement of paper PMC10849652.
Targets with a hit are over-represented here; the source holds about 8,800 in all. About 0.5% of all pairs of compound and target were hits.

Compound: O=C(CCCCCCC(=O)Nc1ccccc1)NO [vorinostat]
Assay: log2 fold change, soluble protein after heating vs DMSO (PISA); higher = thermal stabilisation; K562 lysate, 10 uM; active = over 0.2 and 3.5 SD of the protein, either way, in both replicates (recomputed)
Outline: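 Log-two fold change in thermal stability relative to solvent controls is reported from duplicates. For each sample, crude K562 extract from dounce-homogenised pellets in PBS pH 7.4 with 1 mM MgCl2, at 1 mg/mL protein, was treated with 10 μM compound for 30 min. Aliquots heated for 3 min across 48°C-58°C were pooled, brought to 0.5% NP-40 at 4°C and cleared at 21,000xg for 90 min. The supernatant was quantified by TMTpro 16plex LC-MS/MS with channel sums equalised.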

UniProt P98196, sequence (P98196 whole entry, looked up): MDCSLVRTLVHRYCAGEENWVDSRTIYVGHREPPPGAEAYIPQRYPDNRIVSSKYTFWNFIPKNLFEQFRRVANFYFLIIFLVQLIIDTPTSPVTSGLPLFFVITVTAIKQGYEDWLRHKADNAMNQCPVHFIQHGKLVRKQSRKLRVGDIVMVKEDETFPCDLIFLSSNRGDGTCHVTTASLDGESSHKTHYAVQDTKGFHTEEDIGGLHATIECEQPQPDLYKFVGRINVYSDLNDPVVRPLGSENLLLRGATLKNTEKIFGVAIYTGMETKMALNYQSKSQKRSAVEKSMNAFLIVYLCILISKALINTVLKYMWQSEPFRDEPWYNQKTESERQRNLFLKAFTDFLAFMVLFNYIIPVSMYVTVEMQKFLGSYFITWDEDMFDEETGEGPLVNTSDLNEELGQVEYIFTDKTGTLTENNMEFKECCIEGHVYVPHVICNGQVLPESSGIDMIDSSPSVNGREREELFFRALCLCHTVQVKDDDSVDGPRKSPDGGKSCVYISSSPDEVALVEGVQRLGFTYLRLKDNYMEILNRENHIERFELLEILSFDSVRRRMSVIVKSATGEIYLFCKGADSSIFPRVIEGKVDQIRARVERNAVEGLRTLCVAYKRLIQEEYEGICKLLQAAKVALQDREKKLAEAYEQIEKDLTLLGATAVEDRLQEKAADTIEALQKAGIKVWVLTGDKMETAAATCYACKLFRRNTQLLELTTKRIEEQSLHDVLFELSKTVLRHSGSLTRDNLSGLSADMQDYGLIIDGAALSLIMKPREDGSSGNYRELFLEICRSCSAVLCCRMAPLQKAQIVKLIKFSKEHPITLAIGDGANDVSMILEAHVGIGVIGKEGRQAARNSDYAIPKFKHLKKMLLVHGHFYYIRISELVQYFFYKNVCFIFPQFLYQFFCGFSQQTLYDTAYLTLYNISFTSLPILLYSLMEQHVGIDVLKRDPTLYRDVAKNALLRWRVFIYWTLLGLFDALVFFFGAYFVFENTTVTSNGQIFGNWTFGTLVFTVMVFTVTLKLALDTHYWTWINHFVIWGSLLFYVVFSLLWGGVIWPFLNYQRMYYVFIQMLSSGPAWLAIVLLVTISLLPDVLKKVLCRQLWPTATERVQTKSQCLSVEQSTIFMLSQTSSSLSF
UniProt O94986, sequence (O94986 whole entry, looked up): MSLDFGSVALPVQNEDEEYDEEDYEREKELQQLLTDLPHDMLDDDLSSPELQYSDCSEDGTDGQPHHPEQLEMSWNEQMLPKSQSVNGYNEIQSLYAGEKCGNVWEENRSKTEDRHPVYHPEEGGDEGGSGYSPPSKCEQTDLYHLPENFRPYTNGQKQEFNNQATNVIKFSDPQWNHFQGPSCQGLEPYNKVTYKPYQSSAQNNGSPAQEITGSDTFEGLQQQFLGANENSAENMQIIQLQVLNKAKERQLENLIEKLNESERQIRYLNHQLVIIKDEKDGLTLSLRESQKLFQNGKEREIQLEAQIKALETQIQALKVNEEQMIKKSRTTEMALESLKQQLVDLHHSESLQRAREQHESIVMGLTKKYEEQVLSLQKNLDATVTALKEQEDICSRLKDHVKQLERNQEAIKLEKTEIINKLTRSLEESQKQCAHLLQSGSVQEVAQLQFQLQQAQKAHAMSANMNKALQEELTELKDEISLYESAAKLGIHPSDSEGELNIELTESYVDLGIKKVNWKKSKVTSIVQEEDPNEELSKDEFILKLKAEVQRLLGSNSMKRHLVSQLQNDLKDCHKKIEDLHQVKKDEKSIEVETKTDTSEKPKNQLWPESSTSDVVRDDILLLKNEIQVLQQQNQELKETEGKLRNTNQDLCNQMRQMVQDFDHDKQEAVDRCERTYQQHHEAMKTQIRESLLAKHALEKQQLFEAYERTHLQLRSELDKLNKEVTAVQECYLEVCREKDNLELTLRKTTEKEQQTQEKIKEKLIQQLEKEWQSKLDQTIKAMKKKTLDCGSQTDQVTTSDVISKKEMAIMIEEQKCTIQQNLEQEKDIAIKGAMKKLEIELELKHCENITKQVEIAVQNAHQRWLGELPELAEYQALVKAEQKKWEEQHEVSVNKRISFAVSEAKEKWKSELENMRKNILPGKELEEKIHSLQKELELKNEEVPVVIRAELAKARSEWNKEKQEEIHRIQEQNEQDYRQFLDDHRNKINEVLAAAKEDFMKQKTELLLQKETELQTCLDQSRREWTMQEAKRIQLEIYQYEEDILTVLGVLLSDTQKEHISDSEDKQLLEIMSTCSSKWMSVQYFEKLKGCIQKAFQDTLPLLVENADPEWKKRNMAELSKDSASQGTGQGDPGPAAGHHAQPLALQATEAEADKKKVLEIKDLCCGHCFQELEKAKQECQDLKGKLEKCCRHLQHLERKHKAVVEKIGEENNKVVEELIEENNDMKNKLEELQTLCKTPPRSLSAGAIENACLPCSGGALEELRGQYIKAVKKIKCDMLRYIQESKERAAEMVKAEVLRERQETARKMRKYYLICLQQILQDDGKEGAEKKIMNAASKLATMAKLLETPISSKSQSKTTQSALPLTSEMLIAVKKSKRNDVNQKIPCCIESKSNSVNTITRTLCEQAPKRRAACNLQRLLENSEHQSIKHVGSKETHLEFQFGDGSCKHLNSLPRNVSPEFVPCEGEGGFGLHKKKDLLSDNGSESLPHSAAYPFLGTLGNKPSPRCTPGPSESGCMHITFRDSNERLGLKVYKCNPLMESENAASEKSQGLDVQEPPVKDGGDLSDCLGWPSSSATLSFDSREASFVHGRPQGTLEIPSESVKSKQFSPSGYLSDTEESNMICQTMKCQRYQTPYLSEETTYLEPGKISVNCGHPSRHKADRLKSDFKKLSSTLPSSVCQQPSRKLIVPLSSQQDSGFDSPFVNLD
UniProt Q00537, sequence (Q00537 whole entry, looked up): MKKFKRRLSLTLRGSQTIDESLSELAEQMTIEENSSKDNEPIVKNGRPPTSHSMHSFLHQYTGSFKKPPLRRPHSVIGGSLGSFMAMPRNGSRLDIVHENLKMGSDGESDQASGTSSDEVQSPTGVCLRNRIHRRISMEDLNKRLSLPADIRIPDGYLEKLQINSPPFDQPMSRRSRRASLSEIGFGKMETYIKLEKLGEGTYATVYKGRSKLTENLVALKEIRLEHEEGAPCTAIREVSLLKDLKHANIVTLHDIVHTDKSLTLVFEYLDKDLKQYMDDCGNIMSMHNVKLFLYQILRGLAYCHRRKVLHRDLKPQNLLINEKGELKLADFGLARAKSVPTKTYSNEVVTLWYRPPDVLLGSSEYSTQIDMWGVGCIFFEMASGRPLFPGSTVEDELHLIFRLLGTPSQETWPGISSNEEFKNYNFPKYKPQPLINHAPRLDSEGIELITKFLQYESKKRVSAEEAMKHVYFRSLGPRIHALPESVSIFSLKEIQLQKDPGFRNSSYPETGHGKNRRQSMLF
UniProt Q12981, sequence (Q12981 whole entry, looked up): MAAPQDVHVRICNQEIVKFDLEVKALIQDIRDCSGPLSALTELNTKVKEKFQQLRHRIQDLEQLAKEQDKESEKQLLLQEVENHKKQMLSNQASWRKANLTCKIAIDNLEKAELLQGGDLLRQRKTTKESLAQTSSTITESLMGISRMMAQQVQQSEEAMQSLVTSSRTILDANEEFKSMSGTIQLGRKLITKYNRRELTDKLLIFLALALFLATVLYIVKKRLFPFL
UniProt Q9H0Y0, sequence (Q9H0Y0 whole entry, looked up): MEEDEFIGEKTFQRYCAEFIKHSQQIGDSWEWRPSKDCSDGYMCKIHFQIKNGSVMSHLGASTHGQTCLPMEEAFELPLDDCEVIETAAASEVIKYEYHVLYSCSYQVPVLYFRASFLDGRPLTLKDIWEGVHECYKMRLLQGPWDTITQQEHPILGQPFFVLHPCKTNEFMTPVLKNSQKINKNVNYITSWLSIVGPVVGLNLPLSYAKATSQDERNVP
UniProt Q5T9A4, sequence (Q5T9A4 whole entry, looked up): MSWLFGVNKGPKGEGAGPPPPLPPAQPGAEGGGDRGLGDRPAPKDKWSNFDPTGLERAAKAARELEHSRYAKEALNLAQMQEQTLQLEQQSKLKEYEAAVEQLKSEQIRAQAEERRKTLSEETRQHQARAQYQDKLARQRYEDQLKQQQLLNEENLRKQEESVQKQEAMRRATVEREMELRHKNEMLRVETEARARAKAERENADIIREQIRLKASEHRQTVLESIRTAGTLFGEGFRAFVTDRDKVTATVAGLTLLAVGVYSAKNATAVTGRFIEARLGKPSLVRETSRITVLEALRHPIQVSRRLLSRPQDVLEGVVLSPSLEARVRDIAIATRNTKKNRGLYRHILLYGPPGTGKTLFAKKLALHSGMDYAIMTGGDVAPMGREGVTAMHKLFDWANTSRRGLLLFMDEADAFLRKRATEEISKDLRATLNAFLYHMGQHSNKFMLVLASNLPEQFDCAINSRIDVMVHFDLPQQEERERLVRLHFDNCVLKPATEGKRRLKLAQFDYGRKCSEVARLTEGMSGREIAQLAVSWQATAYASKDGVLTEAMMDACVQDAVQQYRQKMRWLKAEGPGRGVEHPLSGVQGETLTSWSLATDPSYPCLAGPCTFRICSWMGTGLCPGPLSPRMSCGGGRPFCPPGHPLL
UniProt Q96JB5, sequence (Q96JB5 whole entry, looked up): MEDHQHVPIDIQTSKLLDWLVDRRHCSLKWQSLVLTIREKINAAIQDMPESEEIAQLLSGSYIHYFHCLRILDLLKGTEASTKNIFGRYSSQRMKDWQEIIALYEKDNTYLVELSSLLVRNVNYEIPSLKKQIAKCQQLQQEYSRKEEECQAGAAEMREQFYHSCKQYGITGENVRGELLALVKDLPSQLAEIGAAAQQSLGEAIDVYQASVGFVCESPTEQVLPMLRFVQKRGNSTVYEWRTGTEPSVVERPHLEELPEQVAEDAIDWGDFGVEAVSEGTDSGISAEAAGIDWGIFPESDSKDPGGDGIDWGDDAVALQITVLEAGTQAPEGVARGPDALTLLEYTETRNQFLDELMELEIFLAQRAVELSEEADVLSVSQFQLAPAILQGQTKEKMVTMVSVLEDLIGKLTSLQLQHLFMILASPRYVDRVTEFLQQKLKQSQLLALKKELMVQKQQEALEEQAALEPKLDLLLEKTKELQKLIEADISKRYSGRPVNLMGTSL
UniProt A8MTT3, sequence (A8MTT3 whole entry, looked up): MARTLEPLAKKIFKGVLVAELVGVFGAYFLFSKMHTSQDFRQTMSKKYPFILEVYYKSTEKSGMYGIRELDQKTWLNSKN

log2 fold change, inactive:
ATAD3B (UniProt Q5T9A4) 0.132, BBS7 (UniProt Q8IWZ6) -0.354, CEP120 (UniProt Q8N960) 0.042, AUH (UniProt Q13825) -0.068, CAMKK1 isoform 2 (UniProt Q8N5S9) -0.255, C3 (UniProt P01024) -0.098, CCNA2 (UniProt P20248) 0.075, CDKN1C (UniProt P49918) 0.058, CCNB2 (UniProt O95067) -0.115, CASP6 (UniProt P55212) -0.049, CEP152 (UniProt O94986) -0.167, BLM (UniProt P54132) -0.056, CCP110 (UniProt O43303) -0.102, CDC42EP4 (UniProt Q9H3Q1) 0.018, CARHSP1 (UniProt Q9Y2V2) 0.052, BNIP1 (UniProt Q12981) -0.049, C18orf25 (UniProt Q96B23) 0.089, CDK5RAP2 (UniProt Q96SN8) -0.156, BRD4 (UniProt O60885) -0.115, CAMK2B (UniProt Q13554) -0.133, CDK5RAP3 isoform 4 (UniProt Q96JB5) 0.026, CDK2 (UniProt P24941) 0.006, CDK17 isoform 2 (UniProt Q00537) 0.174, CDC7 (UniProt O00311) -0.152, CCDC25 (UniProt Q86WR0) 0.025, CEBPZOS (UniProt A8MTT3) 0.082, CDK9 isoform 2 (UniProt P50750) -0.198, AURKA (UniProt O14965) -0.236

log2 fold change, active:
BLOC1S6 (UniProt Q9UL45) -0.386, AVEN (UniProt Q9NQS1) -0.738, CBR1 (UniProt P16152) -0.377, ATG10 (UniProt Q9H0Y0) -0.242, CHAF1A (UniProt Q13111) -0.402, ATP11A (UniProt P98196) -0.265, C19orf54 (UniProt Q5BKX5) -0.381, BCKDHB (UniProt P21953) -0.275, ATG4B (UniProt Q9Y4P1) -0.274, CHD5 (UniProt Q8TDI0) -0.261
